According to PubChem BioAssay (NCATS):
“And” between values parts separate entries of the source, which are not always exact repeats. Equal values may be shown once. Inconclusive results are not listed. The source made the active and inactive calls. Unless noted, calls follow the shape of the dose curve; as a rule, active = well fitted curve in either direction with a large enough effect (not every such curve was filed as active); inconclusive = small, poorly fitted or top-dose-only effect, or another doubt; inactive = flat fitted curve, though single readings scatter.

Tests used:
[1] = AP1 Signaling Pathway (AID 357); details: ME-180 AP-1-bla reporter, EGF-induced, beta-lactamase ratio, 5 h;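 also: ME-180 reporter cells stimulated with EGF at its EC50 level; % is scaled to controls: 0 for no effect and ±100 for the full control effect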
Method in brief: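 Cells are seeded overnight, exposed to compound titrations and an EC50 level of EGF for 5 hours at 37 °C, then loaded with CCF4 dye for 2.5 hours. Beta-lactamase activity under the AP-1 element is read as a blue/green ratio.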

[2] = molecular target: Cytochrome P450 1A2 (Homo sapiens) (UniProt P05177); test: p450-cyp1a2 (AID 410; calls by dose curve;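 also: -100% = full effect of reference inhibitor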)
Method in brief: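 O-Demethylation of luciferin 6' methyl ether by human CYP1A2 is monitored as luciferase luminescence. Substrate sits at Km (100uM); enzyme is 20nM. Values are scaled to 57 uM furafylline as maximal inhibition.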

[3] = NFAT Signaling Pathway (AID 444); details: Jurkat NFAT-bla M1, carbachol, beta-lactamase ratio, 5 h;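 also: carbachol stimulus at about its EC50 of 1 µM final; % is scaled to controls: 0 for no effect and ±100 for the full control effect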
Method in brief: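 Read-out: CCF4 FRET ratio (460 nm/530 nm) after 1 h RT dye loading, used for %activity and AC50 from titration series. Cells: Jurkat NFAT-β-lactamase/M1 line, treated with compound plus 1 uM carbachol for 5 h, 37 °C.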

[4] = Stat Signaling Pathway (AID 446); details: ME-180 (cervical carcinoma) SIE beta-lactamase reporter, IL-6 stimulated, 5 h;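 also: ME-180 cervical cancer cells given 40 pM IL-6 alongside compound; SIE-controlled beta-lactamase reporter measured as 460/530 nm FRET emission ratio; % is scaled to controls: 0 for no effect and ±100 for the full control effect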
Method in brief: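 Compound effects on IL-6-induced STAT reporter activity were measured in ME-180 cells. After overnight culture, cells were co-treated with 40 pM IL-6 for 5 hrs before beta-lactamase substrate loading at room temperature.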

[5] = molecular target: Glucocorticoid receptor (Homo sapiens) (UniProt P04150); test: GR-GFP Redistribution (AID 450;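 active = compounds whose dose series gives a full or clear partial fitted curve of increased nuclear translocation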; also: potency is read from the fitted curve at half-maximal effect); details: U2OS GR-GFP nuclear translocation, laser cytometry, 2 h
[6] = molecular target: Glucocorticoid receptor (Homo sapiens) (UniProt P04150); test: GR-EFC Redistribution (AID 451; calls by dose curve; also: potency is read from the fitted curve at half-maximal effect); details: CHO-K1 GR-EFC translocation, beta-gal luminescence, 2 h
Method in brief: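 Translocation of GR-ED fusion to nuclear EA restores b-gal, read by luminescence after 1 h room-temperature detection. Engineered CHO-K1 biosensor cells, 1,000/well, exposed 2 h at 37 C to titrations up to 46 uM final.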

[7] = molecular target: Mitogen-activated protein kinase 10 (Mus musculus) (UniProt Q61831); test: JNK3 AlphaScreen Assay (AID 530);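 also: kinase came from lysate of stimulated human HepG2 cells; signal reports phosphorylation of biotinylated GST-cJun 1-79 at Ser73 with 10 µM ATP; % is scaled to controls: 0 for no effect and ±100 for the full control effect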
Method in brief: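 qHTS titrations with 15 min compound pre-incubation before adding ATP (10 uM final). Read-out: AlphaScreen of Ser73-phosphorylated biotin-GST-cJun using HepG2 lysate JNK3 activated by IL-1β and TNFα.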

[8] = molecular target: 3',5'-cyclic-AMP phosphodiesterase 4B (Homo sapiens) (UniProt Q07343); test: qHTS Assay for Inhibitors of PDE-IV (AID 607; active = well fitted activation curve with a large enough effect in the main read-out, with a control signal flat, not every such curve was filed as active; also: % of control where 0% means no effect)
Method in brief: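 ACTOne HEK293 cells carry a modified cAMP-gated CNG channel and express endogenous PDE4; plated 1000 cells/well, compounds up to 22.9 uM final. Membrane-potential dye fluorescence (ex 535/em 590) was read; parental cells received 10 uM forskolin + 100 uM RO 20-1724.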

[9] = qHTS Assay for Lipid Storage Modulators (AID 1519; calls by dose curve); details: Drosophila S3 cells, BODIPY lipid droplet/cell ratio, laser cytometry, cells loaded with oleic acid; for activity change, negative = inhibition: at 25.7 µM (top of the series)
Method in brief: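 Cells seeded at 5,000 per well were treated with compounds over a concentration series and loaded with oleic acid (400 uM, as added). Lipid droplet fluorescence (488 nm excitation, 500-530 nm channel) was read by laser-scanning cytometry and normalized to 20 uM Triacsin C.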

[10] = molecular target: Luciferin 4-monooxygenase (Photinus pyralis) (UniProt P08659); test: Biochemical firefly luciferase enzyme assay for NPC (AID 624030; active = well fitted inhibition curve with a large enough effect;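 also: purified P. pyralis luciferase at 10 nM with luciferin and ATP substrate; 0% = DMSO and -100% = full luciferase inhibition by PTC124 control; nearly all actives have a fitted effect of over 70% in size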)
Method in brief: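 Direct inhibition of firefly luciferase enzyme (10 nM final, 50 mM Tris Acetate) assessed by luminescence within 5 minutes. Percent activity scaled between DMSO and PTC124 positive control, with concentration-effect curves classified by fit quality and response.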

[11] = qHTS profiling for inhibitors of Plasmodium falciparum proliferation (AID 504749; active = well fitted inhibition curve with a large enough effect;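 also: 0% = DMSO vehicle and full inhibition = artemisinin control; nearly all actives have a fitted effect of over 60% in size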); details: P. falciparum in erythrocytes, SYBR Green DNA, 72 h, at 12.8 µM (top of the series)
Method in brief: (§1)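 SYBR Green fluorescence of parasite DNA, read after lysis and overnight dark incubation, measured growth over 72 h in erythrocyte culture at 0.3% parasitemia and 2.5% hematocrit. Data normalised to DMSO and 0.29 uM artemisinin, with plate-drift correction.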

CP238 = test: as above; details: P. falciparum in erythrocytes, SYBR Green DNA, 72 h; series mostly up to 12.8 µM
Method in brief: as §1

CP262 = test: as above; details: P. falciparum in erythrocytes, SYBR Green DNA, 72 h; series mostly up to 12.8 µM
Method in brief: as §1

CP325 = test: as above; details: P. falciparum in erythrocytes, SYBR Green DNA, 72 h; series mostly up to 12.8 µM
Method in brief: as §1

ECU = test: as above; details: P. falciparum in erythrocytes, SYBR Green DNA, 72 h; series mostly up to 12.8 µM
Method in brief: as §1

FAB9 = test: as above; details: P. falciparum in erythrocytes, SYBR Green DNA, 72 h; series mostly up to 12.8 µM
Method in brief: as §1

HB3 = test: as above; details: P. falciparum in erythrocytes, SYBR Green DNA, 72 h; series mostly up to 12.8 µM
Method in brief: as §1

JCK = test: as above; details: P. falciparum in erythrocytes, SYBR Green DNA, 72 h; series mostly up to 12.8 µM
Method in brief: as §1

[12] = molecular target: Ubiquitin carboxyl-terminal hydrolase 1 (Homo sapiens) (UniProt O94782); test: Inhibitors of USP1/UAF1: Pilot qHTS (AID 504865; active = well fitted inhibition curve with a large enough effect;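 also: rhodamine fluorescence freed from ubiquitin-rhodamine substrate followed over time; top concentration of the series differs between compounds; % is scaled to controls: 0 for no effect and ±100 for the full control effect; nearly all actives have a fitted effect of over 35% in size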)
Method in brief: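 Enzyme-free wells gave the negative control, while test wells held 1nM USP1/UAF1 preincubated with compound for 15 min at room temperature. Ub-Rho at 150nM final started the reaction, and fluorescence at 480/540 nm was recorded kinetically.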

[13] = at 7.69 µM (top of the series) unless noted
[14] = measured here: cell count channel max response
[15] = measured here: lipid channel max response

Chain of Luciferin 4-monooxygenase (Photinus pyralis) (P08659 whole entry, looked up): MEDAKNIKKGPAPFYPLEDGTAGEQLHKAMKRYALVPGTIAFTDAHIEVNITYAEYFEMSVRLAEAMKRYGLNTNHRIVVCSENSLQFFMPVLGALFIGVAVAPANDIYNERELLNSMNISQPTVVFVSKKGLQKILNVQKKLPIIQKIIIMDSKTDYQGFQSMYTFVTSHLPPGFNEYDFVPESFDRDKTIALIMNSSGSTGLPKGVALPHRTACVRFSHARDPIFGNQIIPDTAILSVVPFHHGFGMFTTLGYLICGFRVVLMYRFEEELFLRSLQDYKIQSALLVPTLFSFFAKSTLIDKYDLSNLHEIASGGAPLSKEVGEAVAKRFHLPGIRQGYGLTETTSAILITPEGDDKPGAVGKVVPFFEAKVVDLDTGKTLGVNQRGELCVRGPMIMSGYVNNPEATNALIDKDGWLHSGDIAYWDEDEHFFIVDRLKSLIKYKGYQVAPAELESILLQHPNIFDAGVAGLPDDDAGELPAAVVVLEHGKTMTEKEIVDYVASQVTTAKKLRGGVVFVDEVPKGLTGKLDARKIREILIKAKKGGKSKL
Chain of Glucocorticoid receptor (Homo sapiens) (P04150 whole entry, looked up, the tested form may be a part): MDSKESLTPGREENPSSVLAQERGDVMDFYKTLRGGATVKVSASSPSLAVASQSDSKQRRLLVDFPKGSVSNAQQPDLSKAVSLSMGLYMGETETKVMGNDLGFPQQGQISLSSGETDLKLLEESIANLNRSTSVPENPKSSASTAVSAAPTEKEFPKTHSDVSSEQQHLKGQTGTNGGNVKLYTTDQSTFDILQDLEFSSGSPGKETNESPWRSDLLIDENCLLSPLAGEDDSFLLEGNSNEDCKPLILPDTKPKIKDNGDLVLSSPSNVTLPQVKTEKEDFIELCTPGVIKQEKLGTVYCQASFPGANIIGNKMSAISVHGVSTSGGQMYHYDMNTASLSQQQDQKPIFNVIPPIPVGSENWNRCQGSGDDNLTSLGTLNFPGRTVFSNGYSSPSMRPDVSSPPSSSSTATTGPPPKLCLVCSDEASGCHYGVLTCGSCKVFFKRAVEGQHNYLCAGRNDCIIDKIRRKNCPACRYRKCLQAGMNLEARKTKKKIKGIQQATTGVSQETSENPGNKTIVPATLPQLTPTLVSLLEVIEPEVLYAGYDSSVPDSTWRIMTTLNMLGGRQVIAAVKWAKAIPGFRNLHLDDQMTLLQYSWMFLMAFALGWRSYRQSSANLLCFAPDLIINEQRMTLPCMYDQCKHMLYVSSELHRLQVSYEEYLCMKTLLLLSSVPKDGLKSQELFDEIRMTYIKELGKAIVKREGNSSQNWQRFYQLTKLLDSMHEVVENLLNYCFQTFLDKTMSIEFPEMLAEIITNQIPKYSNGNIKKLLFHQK
Chain of Cytochrome P450 1A2 (Homo sapiens) (P05177 whole entry, looked up): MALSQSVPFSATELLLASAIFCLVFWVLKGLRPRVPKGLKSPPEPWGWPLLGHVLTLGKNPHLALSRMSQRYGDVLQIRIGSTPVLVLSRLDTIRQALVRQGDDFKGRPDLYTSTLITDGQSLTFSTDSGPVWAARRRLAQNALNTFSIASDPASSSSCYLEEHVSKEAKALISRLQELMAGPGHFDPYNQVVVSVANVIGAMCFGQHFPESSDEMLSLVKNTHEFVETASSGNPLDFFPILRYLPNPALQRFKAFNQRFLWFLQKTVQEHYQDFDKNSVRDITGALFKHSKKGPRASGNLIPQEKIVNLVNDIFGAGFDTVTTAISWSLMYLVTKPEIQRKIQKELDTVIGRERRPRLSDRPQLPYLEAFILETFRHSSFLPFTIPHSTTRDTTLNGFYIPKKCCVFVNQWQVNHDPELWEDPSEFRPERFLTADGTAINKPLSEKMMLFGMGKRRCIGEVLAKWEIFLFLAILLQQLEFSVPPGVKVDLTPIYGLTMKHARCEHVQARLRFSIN
Chain of Ubiquitin carboxyl-terminal hydrolase 1 (Homo sapiens) (O94782 whole entry, looked up): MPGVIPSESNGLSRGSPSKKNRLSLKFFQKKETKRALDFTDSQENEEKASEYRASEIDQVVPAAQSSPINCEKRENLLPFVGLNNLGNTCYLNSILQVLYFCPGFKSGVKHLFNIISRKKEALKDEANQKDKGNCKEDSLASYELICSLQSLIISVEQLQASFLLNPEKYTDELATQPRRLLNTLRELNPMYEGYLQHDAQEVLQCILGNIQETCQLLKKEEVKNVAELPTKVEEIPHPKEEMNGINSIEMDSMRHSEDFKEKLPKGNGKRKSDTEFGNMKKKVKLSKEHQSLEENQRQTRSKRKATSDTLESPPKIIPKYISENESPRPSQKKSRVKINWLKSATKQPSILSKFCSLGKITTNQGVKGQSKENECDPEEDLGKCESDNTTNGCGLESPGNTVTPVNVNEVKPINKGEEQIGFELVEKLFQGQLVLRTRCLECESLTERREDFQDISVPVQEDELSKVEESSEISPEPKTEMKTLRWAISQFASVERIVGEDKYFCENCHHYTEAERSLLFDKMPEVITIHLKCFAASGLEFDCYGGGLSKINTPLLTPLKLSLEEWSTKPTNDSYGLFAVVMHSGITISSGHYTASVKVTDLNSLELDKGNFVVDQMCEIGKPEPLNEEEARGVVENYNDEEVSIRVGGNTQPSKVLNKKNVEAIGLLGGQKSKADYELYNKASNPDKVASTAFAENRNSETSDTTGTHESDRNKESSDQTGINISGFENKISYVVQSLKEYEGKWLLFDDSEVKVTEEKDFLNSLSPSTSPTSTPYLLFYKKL
Chain of 3',5'-cyclic-AMP phosphodiesterase 4B (Homo sapiens) (Q07343 whole entry, looked up): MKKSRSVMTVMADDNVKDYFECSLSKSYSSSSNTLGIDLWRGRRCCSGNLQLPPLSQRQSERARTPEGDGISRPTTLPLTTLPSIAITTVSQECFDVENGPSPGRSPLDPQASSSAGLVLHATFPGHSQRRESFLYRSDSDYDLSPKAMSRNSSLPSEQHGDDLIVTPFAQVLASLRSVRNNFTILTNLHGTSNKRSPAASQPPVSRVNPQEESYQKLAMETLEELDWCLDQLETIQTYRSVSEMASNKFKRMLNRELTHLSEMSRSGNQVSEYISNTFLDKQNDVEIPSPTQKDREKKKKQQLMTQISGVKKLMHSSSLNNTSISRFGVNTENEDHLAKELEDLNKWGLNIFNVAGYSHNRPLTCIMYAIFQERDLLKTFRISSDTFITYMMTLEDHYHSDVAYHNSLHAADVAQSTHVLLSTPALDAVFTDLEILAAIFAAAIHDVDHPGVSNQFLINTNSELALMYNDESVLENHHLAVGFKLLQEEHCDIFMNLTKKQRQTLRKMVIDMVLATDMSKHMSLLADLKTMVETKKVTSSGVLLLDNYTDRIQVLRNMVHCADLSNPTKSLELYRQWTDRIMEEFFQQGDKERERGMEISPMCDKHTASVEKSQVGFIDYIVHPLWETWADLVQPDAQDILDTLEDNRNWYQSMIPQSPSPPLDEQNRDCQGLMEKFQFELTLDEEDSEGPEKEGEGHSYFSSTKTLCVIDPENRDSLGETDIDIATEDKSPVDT

## CN(N=O)C(=O)N[C@H]1[C@@H](O)[C@H](O)[C@H](CO)O[C@@H]1O
[1]; [13]
  activity change, negative = inhibition: 22% [at 17.2 µM] (inactive)
[2]
  Potency: inactive
[3]; [13]
  activity change, negative = inhibition: 5.2% [at 17.2 µM] (inactive)
[4]; [13]
  activity, negative = inhibition: -4.53% [at 17.2 µM] (inactive)
[5]
  Potency: > 20.6 µM (inactive)
[6]
  Potency: > 20.6 µM (inactive)
[7]
  Potency: inactive
[8]
  Potency: inactive
[9]
  activity change, negative = inhibition: -1.88% (inactive)
[9]; [14]
  max response: -12.1%
[9]; [15]
  max response: -12.9%
[10]
  outcome: inactive
[11]; parasite line A
  activity, negative = inhibition: 2.49% (inactive)
[11]; parasite line B
  activity, negative = inhibition: 8.62% (inactive)
CP238
  Potency: inactive
CP262
  Potency: inactive
CP325
  Potency: inactive
ECU
  Potency: inactive
FAB9
  Potency: inactive
HB3
  Potency: inactive
JCK
  Potency: inactive

## CC1=C(C(=O)O)N2C(=O)[C@@H](NC(=O)[C@@H](N)c3ccccc3)[C@@H]2SC1
[1]; at 17.2 µM (top of the series)
  activity change, negative = inhibition: 16.3% (inactive)
[1]; at 38 µM (top of the series)
  activity change, negative = inhibition: 11% (inactive)
[3]; at 17.2 µM (top of the series)
  activity change, negative = inhibition: -9.84% (inactive)
[3]; at 38 µM (top of the series)
  activity change, negative = inhibition: -0.753% (inactive)
[4]; at 17.2 µM (top of the series)
  activity, negative = inhibition: 10.2% (inactive)
[4]; at 38 µM (top of the series)
  activity, negative = inhibition: 30.7% (inactive)
[7]
  Potency: inactive
[8]
  Potency: inactive
[9]
  activity change, negative = inhibition: -1.09% (inactive)
[9]; [14]
  max response: 0.948%
[9]; [15]
  max response: -0.484%
[12]
  Potency: inactive

## C[C@@]12C[C@@H](O)[C@H]3[C@@H](CCC4=CC(=O)CC[C@]43C)[C@H]1CC[C@H]2C(=O)CO
[1]; at 17.2 µM (top of the series)
  activity change, negative = inhibition: 4.07% (inactive)
[1]; at 38 µM (top of the series)
  activity change, negative = inhibition: -3.18% (inactive)
[3]; at 17.2 µM (top of the series)
  activity change, negative = inhibition: 0.118% (inactive)
[3]; at 38 µM (top of the series)
  activity change, negative = inhibition: -0.571% (inactive)
[4]; at 17.2 µM (top of the series)
  activity, negative = inhibition: -0.637% (inactive)
[4]; at 38 µM (top of the series)
  activity, negative = inhibition: -1.77% (inactive)
[5]
  Potency: 74.2 nM (active) and 8.8 nM (active)
[6]
  Potency: 0.179 µM (active)
[8]
  Potency: inactive
[9]
  activity change, negative = inhibition: -3.75% (inactive)
[9]; [14]
  max response: -3.56%
[9]; [15]
  max response: -9.53%
[12]
  Potency: inactive

## CN(C)CCO[C@](C)(c1ccccc1)c1ccccn1
[1]; at 17.2 µM (top of the series)
  activity change, negative = inhibition: 4.7% (inactive)
[1]; at 38 µM (top of the series)
  activity change, negative = inhibition: 3.93% (inactive)
[2]
  Potency: inactive
[4]; at 17.2 µM (top of the series)
  activity, negative = inhibition: -3.9% (inactive)
[4]; at 38 µM (top of the series)
  activity, negative = inhibition: 8.94% (inactive)
[7]
  Potency: inactive
[8]
  Potency: inactive
[9]
  activity change, negative = inhibition: 0.849% (inactive)
[9]; [14]
  max response: 16.6%
[9]; [15]
  max response: 17.9%
[12]
  Potency: inactive
[10]
  outcome: inactive

## CC(=O)N(CC(O)CN(C(C)=O)c1c(I)c(C(=O)NC[C@@H](O)CO)c(I)c(C(=O)NC[C@@H](O)CO)c1I)c1c(I)c(C(=O)NC[C@@H](O)CO)c(I)c(C(=O)NC[C@@H](O)CO)c1I
[1]; [13]
  activity change, negative = inhibition: 2.7% [at 17.2 µM] (inactive)
[2]
  Potency: inactive
[3]; [13]
  activity change, negative = inhibition: -2.76% [at 17.2 µM] (inactive)
[4]; [13]
  activity, negative = inhibition: 4.45% [at 17.2 µM] (inactive)
[5]
  Potency: > 20.6 µM (inactive)
[6]
  Potency: > 20.6 µM (inactive)
[7]
  Potency: inactive
[9]
  activity change, negative = inhibition: 0.967% (inactive)
[9]; [14]
  max response: -17.3%
[9]; [15]
  max response: -18.3%
[12]
  Potency: inactive
[10]
  outcome: inactive
[11]; parasite line A
  activity, negative = inhibition: 5.56% (inactive)
[11]; parasite line B
  activity, negative = inhibition: 6.47% (inactive)
CP238
  Potency: inactive
CP262
  Potency: inactive
CP325
  Potency: inactive
ECU
  Potency: inactive
FAB9
  Potency: inactive
HB3
  Potency: inactive
JCK
  Potency: inactive
